The results in this text go back to PubChem BioAssay AID588475 (Sanford-Burnham Center for Chemical Genomics, 2011).

Hit rate of the full screen: of about 350,000 compounds, about 2,100 (0.6%) were called active.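 The calls were made as follows: active = inhibition of the ligand-induced calcium signal above about 50% at the single tested concentration (limit read from the data); inactive = the rest.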 Only a selection was taken, and actives are over-represented in it overall.

A short description of this experiment: blockers of CRF-evoked CRF-R2/CRF-BP calcium response – cell-based, HEK293, calcium dye fluorescence, uHTS, primary screen (AID 588475). The settings on record: CRF-induced calcium fluorescence, at 11.8 µM, active compounds read high.
As to `O=c1c2ccccc2nc(-c2ccc(Cl)cc2Cl)n1-c1ccncc1`, the inhibition was 13.6% (inactive).

Take `O=C(COc1ccc2ccccc2c1)N1CCN(Cc2ccncc2)CC1`: the inhibition is -1.35% (inactive).

With `CCCCCn1c(=O)c(C(=O)Nc2c(C)n(C)n(-c3ccccc3)c2=O)c(O)c2ccccc21`, the inhibition is 56.7% (active).

`CCCCn1c(=O)c(C(=O)Nc2ccccc2Cl)c(O)c2ccccc21`: the inhibition is -17.9% (inactive).

As to `CCCCCn1c(=O)c(C(=O)NCc2ccccc2)c(O)c2ccccc21`, the inhibition was 3.02% (inactive).
